According to PubChem BioAssay (Tox21):
Activity calls are given as the source filed them. Unless noted, the call rests on the fitted dose curve; in most records, active means well fitted curve in the direction sought with a large enough effect in the repeat runs; inconclusive means weak or mixed curves; inactive means no such curve, though single readings can be large; an effect the other way counts as inactive or inconclusive.

Tests used:
[1] = qHTS assay for small molecules that induce genotoxicity in human embryonic kidney cells expressing luciferase-tagged ATAD5 (AID 651632); further: nearly all actives have a fitted effect of over 15% in size; further: potency means the concentration at half of the fitted maximal effect
Outline: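 HEK293T cells carrying a luciferase reporter tagged to ATAD5 were exposed to compound or DMSO vehicle for 16 hr at 37C, 5% CO2. Amplite was added, and after 30 min at room temperature luciferase activity was read as a marker of ATAD5 induction.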

[2] = qHTS assay for small molecule agonists of the p53 signaling pathway - cell viability (AID 651633; calls by dose curve; further: nearly all actives have a fitted effect of over 30% in size; further: potency means the concentration at half of the fitted maximal effect)
Outline: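 Viability counter-read: CellTiter-Glo luminescence (30 min, room temperature) in the same p53RE-bla plates. These plates had been exposed to compounds for 16 h at 37 C.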

[3] = qHTS assay for small molecules that induce genotoxicity in human embryonic kidney cells expressing luciferase-tagged ATAD5 - cell viability (AID 651634; calls by dose curve; further: nearly all actives have a fitted effect of over 25% in size; further: potency means the concentration at half of the fitted maximal effect)
Outline: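 HEK293T cells expressing luciferase-tagged ATAD5 were exposed to compound or DMSO for 15.5 hr at 37C, 5% CO2. Viability was then read as live-cell protease activity by CellTiter-Fluor fluorescence after 30 min at 37C.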

[4] = qHTS assay for small molecule disruptors of the mitochondrial membrane potential - cell viability (AID 720634; calls by dose curve; further: nearly all actives have a fitted effect of over 20% in size; further: potency means the concentration at half of the fitted maximal effect)
Outline: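 HepG2 cells seeded overnight at 37 C, then exposed to compound or DMSO for 1 hr at 37 C, 5% CO2. m-MPI dye added, then CellTiter-Glo for 30 min at room temperature; viability read as ATP luminescence.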

[5] = qHTS assay to test for compound auto fluorescence at 535 nm (green) in HepG2 cells (AID 720675)
[6] = qHTS assay to test for compound auto fluorescence at 590 nm (red) in HEK293 cells (AID 720679)
Outline: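 Red channel, Ex/Em 540/590nm; signal expressed as equivalency to Rose Bengal sodium. HEK293, 2,000 cells/well, 10% dialyzed FBS; 23 nL compound pinned after 4-5 hr attachment; overnight 37C/5% CO2 before reading.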

[7] = qHTS assay to test for compound auto fluorescence at 535 nm (green) in HEK293 cells (AID 720680)
[8] = qHTS assay to test for compound auto fluorescence at 460 nm (blue) in HEK293 cell free culture (AID 720681)
Outline: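 Blue fluorescence (Ex 405/Em 460 nm, triamterene-equivalent) was read immediately after pin transfer of compound or DMSO into medium (DMEM, 10% FBS) without cells.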

[9] = qHTS assay to test for compound auto fluorescence at 535 nm (green) in HEK293 cell free culture (AID 720682)
Outline: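 No cells present: wells hold DMEM supplemented with 10% FBS, into which compound or vehicle is pinned. Green emission is then recorded (485 nm excitation, 535 nm emission) and scaled to fluorescein.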

[10] = qHTS assay to test for compound auto fluorescence at 590 nm (red) in HEK293 cell free culture (AID 720683)
Outline: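 Red-channel autofluorescence of compounds in culture medium (DMEM, 10% FBS), no cells, measured at 540/590 nm. Rose Bengal sodium is the reference fluorophore for equivalence.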

[11] = qHTS assay to test for compound auto fluorescence at 590 nm (red) in HepG2 cell free culture (AID 720684)
Outline: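 Plate contents were MEM with 10% FBS plus test compound or DMSO, no cells. Fluorescence was recorded with 540 nm excitation and 590 nm emission.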

[12] = qHTS assay to test for compound auto fluorescence at 460 nm (blue) in HepG2 cell free culture (AID 720685)
Outline: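 Compound (23 nL) or DMSO pinned into cell-free MEM with 10% FBS; blue fluorescence read at 405/460 nm excitation/emission, expressed as auto-fluorescence equivalency to triamterene.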

[13] = qHTS assay to test for compound auto fluorescence at 535 nm (green) in HepG2 cell free culture (AID 720686)
[14] = qHTS assay to test for compound auto fluorescence at 460 nm (blue) in HepG2 cells (AID 720687)
Outline: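 Blue-channel autofluorescence (Ex/Em 405/460 nm, triamterene-equivalent) was measured after 1 hr compound exposure at 37 C, 5% CO2. Cells were HepG2, plated overnight at 37 C in MEM plus 10% FBS.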

[15] = qHTS assay for small molecule disruptors of the mitochondrial membrane potential (AID 720635); further: potency means the concentration at half of the fitted maximal effect
Outline: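 Mitochondrial membrane potential tracked with Mito-MPS dye, red aggregates (ex 540/em 590 nm) against green monomers (ex 490/em 535 nm). Compound treatment 1 hr at 37C, dye 30 min in HepG2.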

[16] = qHTS assay to test for compound auto fluorescence at 590 nm (red) in HepG2 cells (AID 720674)
Outline: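 Red autofluorescence (Ex/Em 540/590 nm, Rose Bengal sodium equivalents) was measured in HepG2 cells, 2,000 per well in MEM plus 10% FBS, plated overnight at 37 C. Readings were taken 1 hr after adding 23 nL compound or DMSO, at 37 C and 5% CO2.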

[17] = qHTS assay to test for compound auto fluorescence at 460 nm (blue) in HEK293 cells (AID 720678)
Outline: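 Blue read-out at excitation 405 nm and emission 460 nm follows overnight compound exposure of HEK293 cells at 37C in 5% CO2. Activity is given as auto fluorescence equivalency to triamterene.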

[18] = target: Glucocorticoid receptor (Homo sapiens) (UniProt P04150); assay: qHTS assay to identify small molecule antagonists of the glucocorticoid receptor (GR) signaling pathway (AID 720692; active means well fitted inhibition curve with a large enough effect in the signal ratio in the repeat runs, not every such curve was filed as active; inconclusive means weak or mixed curves, or effect the other way; inactive means no such curve, though single readings can be large or run the other way; the % refers to the signal ratio; further: potency means the concentration at half of the fitted maximal effect)
Chain of Glucocorticoid receptor (Homo sapiens) (P04150 whole entry, looked up): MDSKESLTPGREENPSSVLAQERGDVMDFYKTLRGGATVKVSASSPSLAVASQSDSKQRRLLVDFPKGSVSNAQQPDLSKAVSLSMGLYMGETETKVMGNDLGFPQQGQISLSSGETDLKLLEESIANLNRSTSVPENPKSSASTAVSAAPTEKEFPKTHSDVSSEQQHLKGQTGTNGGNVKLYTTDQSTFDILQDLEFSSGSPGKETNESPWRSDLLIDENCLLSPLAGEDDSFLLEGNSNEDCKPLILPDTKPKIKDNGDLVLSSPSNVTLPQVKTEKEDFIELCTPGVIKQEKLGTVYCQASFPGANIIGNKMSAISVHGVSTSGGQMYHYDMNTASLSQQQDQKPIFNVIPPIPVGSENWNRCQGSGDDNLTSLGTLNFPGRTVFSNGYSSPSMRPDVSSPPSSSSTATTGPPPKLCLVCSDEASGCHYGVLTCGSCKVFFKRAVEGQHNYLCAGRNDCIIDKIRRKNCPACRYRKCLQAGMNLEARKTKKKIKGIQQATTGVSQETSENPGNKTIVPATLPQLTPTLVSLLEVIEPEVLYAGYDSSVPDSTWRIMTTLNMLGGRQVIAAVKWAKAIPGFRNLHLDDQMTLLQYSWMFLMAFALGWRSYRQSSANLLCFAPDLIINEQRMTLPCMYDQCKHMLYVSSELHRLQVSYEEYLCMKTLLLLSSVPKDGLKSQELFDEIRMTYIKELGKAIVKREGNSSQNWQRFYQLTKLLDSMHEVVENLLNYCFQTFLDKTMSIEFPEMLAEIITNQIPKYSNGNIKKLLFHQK
Outline: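 GR-bla HeLa cells (beta-lactamase reporter under glucocorticoid response element) were pre-plated 4 h at 37 C, treated with compounds plus 5 nM dexamethasone (final) for 18 h, then read by LiveBLAzer B/G FRET fluorescence after 2 h.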

[19] = target: Glucocorticoid receptor (Homo sapiens) (UniProt P04150); assay: qHTS assay to identify small molecule agonists of the glucocorticoid receptor (GR) signaling pathway (AID 720691; active means well fitted activation curve with a large enough effect in the signal ratio in the repeat runs, not every such curve was filed as active; inconclusive means weak or mixed curves, or effect the other way; inactive means no such curve, though single readings can be large or run the other way; the % refers to the signal ratio; further: potency means the concentration at half of the fitted maximal effect); conditions: GR-bla HeLa, beta-lactamase reporter ratio, 18 h; activation: at 62.4 µM (top of the series)
Outline: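 GR-bla HeLa cells (beta-lactamase reporter under glucocorticoid response element) were plated 4 h at 37 C/5% CO2, given compounds in DMSO, and incubated 18 h at 37 C. LiveBLAzer B/G FRET substrate was added for 2 h at room temperature, then fluorescence intensity read.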

Measured: Potency

O=C(NNCNNC(=O)c1ccncc1)c1ccncc1
not listed: [15] | [16] | [17] | [18] | [19]
inactive: all other assays above

O=C(CCCN1CCC(n2c(=S)[nH]c3ccccc32)CC1)c1ccc(F)cc1
not listed: [3] | [18] | [19]
inactive: all other assays above

N#CC(c1ccc(Cl)cc1)c1c(Cl)cc(-n2ncc(=O)[nH]c2=O)cc1Cl (stereo unspecified)
active: [2] 23.7 µM | [15] 8.41 µM | [18] 23.9 µM
not listed: [3] | [6] | [10] | [19]
inactive: all other assays above

Clc1cc(Cl)c(OCC#CI)cc1Cl
active: [2] 26.6 µM | [4] 9.44 µM | [15] 4.73 µM | [19] 26.8 µM [inconclusive]
not listed: [3] | [6] | [11] | [12] | [18]
inactive: all other assays above

CCC(=O)O[C@]1(C(=O)CCl)[C@@H](C)C[C@H]2[C@@H]3C[C@H](F)C4=CC(=O)C=C[C@]4(C)[C@@]3(F)[C@@H](O)C[C@@]21C
active: [15] 11.9 µM | [19] 0.0007 µM
not listed: [4] | [18]
inactive: all other assays above

CO[C@H]1C[C@H](O[C@H]2[C@H](C)O[C@@H](O[C@@H]3/C(C)=C/C[C@@H]4C[C@@H](C[C@]5(C=C[C@H](C)[C@@H](C6CCCCC6)O5)O4)OC(=O)[C@@H]4C=C(C)[C@@H](O)[C@H]5OC/C(=C\C=C\[C@@H]3C)[C@]54O)C[C@@H]2OC)O[C@@H](C)[C@@H]1O
active: [2] 6.68 µM | [3] 13.3 µM | [15] 11.9 µM
not listed: [4] | [16] | [17] | [18] | [19]
inactive: all other assays above

CCCc1nc(C(C)(C)O)c(C(=O)OCc2oc(=O)oc2C)n1Cc1ccc(-c2ccccc2-c2nn[nH]n2)cc1
not listed: [4] | [18] | [19]
inactive: all other assays above

OCC(S)CS (stereo unspecified)
active: [2] 26.6 µM
not listed: [3] | [18] | [19]
inactive: all other assays above

C[C@H](N)C(=O)N[C@@H](C)P(=O)(O)O
not listed: [6] | [15] | [17] | [18] | [19]
inactive: all other assays above

CN1CCCC(CN2c3ccccc3Sc3ccccc32)C1 (stereo unspecified)
not listed: [3] | [15]
inactive: all other assays above

CC1=C(C(=O)OCCN(Cc2ccccc2)c2ccccc2)C(c2cccc([N+](=O)[O-])c2)C(P2(=O)OCC(C)(C)CO2)=C(C)N1 (stereo unspecified)
active: [15] 26.6 µM
not listed: [3] | [11] | [17] | [18] | [19]
inactive: all other assays above

CC(C)(C)NCC(O)c1ccc(O)c(CO)n1 (stereo unspecified)
not listed: [15] | [17]
inactive: all other assays above

CCN(CC)CCC(=O)N1c2ccccc2Sc2ccc(Cl)cc21
not listed: [6] | [11] | [15] | [18]
inactive: all other assays above

O=C1/C(=C\c2cccs2)CCC/C1=C\c1cccs1
active: [1] 5.96 µM | [15] 21.1 µM
not listed: [4] | [18]
inactive: all other assays above
